# Measured values taken from paper PMC7862700, “An all-to-all approach to the identification of sequence-specific readers for epigenetic DNA modifications on cytosine”.
# What was measured:
# Assay in all cases: DAPPL (digital affinity profiling via proximity ligation, sequencing); 10 mM Tris-HCl pH 7.5, 50 mM NaCl, 1 mM DTT, 4% glycerol, room temperature, 30 min; GST-TFs on glutathione beads, 16-mer random dsDNA library, 0.1% formaldehyde crosslink after washing; high values mean tight binding
# FLI1 = target: T1, FLI1 (Homo sapiens, UniProt Q01543 1-452); settings: protein: recombinant; tags: N-terminal GST; dsDNA, one strand shown
# T1 sequence: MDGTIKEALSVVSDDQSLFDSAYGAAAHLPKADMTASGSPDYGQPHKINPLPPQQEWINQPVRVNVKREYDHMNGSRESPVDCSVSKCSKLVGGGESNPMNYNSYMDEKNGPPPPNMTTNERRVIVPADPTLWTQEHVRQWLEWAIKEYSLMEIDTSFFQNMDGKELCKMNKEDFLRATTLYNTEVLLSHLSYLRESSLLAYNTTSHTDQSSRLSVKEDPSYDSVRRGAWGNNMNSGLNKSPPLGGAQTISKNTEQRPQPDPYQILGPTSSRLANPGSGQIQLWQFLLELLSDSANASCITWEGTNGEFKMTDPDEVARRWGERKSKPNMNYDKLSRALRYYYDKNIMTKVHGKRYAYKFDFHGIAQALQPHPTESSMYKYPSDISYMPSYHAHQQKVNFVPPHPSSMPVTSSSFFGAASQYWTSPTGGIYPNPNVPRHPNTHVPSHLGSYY
# Procedure, shortened: (§1)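 Human transcription factors were made in yeast as GST fusions, captured on glutathione beads and barcoded with DNA. With a tag-only sample included, the pool was incubated with 200 nmole of a random double-stranded 16-mer DNA library in Tris/NaCl/DTT/glycerol buffer at room temperature for 30 min, then crosslinked with 0.1% formaldehyde after washing, ligated by proximity, amplified and sequenced. For binding signal, each hexamer's read frequency for a factor is divided by its frequency for the tag-only sample.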
# ELK1 = target: T2, ELK1 (Homo sapiens, UniProt P19419 1-428); settings: protein: recombinant; tags: N-terminal GST; dsDNA, one strand shown
# T2 sequence: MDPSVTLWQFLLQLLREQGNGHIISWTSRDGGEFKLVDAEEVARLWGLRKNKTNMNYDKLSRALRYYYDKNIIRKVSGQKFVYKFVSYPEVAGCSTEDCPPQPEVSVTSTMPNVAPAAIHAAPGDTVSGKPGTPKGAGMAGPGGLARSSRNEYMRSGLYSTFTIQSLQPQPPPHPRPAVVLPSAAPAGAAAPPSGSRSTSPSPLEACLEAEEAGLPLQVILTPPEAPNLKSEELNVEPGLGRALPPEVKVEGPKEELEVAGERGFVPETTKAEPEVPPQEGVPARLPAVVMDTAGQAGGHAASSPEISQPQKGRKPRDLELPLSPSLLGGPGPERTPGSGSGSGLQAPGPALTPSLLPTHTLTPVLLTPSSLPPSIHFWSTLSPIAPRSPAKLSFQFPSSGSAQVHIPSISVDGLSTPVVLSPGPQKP
# Procedure, shortened: as §1
# GABPA = target: T3, GABPA (Homo sapiens, UniProt Q06546 1-454); settings: protein: recombinant; tags: N-terminal GST; dsDNA, one strand shown
# T3 sequence: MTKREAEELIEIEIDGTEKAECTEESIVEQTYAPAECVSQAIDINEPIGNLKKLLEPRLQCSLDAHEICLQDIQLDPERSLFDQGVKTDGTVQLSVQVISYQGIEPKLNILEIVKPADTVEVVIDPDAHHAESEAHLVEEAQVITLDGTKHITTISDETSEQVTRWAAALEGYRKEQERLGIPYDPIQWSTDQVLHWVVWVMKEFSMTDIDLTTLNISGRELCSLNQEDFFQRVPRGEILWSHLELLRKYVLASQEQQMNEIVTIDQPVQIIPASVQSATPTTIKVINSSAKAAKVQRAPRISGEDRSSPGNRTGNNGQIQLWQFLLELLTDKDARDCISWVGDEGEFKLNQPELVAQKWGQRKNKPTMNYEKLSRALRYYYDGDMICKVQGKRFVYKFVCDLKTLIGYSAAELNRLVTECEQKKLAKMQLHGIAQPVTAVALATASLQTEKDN
# Procedure, shortened: as §1
# ERG = target: T4, ERG (Homo sapiens, UniProt P11308 1-479); settings: protein: recombinant; tags: N-terminal GST; dsDNA, one strand shown
# T4 sequence: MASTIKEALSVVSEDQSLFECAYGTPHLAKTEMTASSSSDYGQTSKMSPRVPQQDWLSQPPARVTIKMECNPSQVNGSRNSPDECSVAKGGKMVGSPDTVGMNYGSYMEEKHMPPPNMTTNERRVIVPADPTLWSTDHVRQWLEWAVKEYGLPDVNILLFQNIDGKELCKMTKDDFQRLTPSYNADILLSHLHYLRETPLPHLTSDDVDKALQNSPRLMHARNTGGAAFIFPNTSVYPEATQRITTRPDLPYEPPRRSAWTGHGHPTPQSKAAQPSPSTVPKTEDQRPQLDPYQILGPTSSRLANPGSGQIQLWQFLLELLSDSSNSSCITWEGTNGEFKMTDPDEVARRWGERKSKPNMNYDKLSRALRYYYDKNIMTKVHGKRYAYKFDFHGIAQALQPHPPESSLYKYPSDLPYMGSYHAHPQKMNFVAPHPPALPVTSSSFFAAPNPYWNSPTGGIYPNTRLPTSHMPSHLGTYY
# Procedure, shortened: as §1
# ELF1 = ELF1 (Homo sapiens, UniProt P32519 1-619); settings: protein: recombinant; tags: N-terminal GST; dsDNA, one strand shown
# ELF1, sequence (P32519 whole entry): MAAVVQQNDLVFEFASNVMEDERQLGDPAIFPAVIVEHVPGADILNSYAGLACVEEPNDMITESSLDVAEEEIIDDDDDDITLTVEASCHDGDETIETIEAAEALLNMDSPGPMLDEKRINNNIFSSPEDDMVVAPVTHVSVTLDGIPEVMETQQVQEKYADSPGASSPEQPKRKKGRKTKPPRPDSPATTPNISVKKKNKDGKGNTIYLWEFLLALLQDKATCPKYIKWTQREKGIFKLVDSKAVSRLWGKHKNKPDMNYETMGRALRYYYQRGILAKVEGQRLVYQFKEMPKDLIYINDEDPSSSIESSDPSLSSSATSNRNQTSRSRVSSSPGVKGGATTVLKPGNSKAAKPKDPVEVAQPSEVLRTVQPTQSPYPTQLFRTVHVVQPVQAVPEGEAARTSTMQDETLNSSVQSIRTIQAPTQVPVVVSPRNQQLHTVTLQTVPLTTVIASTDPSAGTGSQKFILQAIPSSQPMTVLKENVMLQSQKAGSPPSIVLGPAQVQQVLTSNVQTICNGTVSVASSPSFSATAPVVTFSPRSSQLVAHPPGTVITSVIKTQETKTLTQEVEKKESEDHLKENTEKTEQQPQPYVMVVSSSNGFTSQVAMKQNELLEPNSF
# Procedure, shortened: as §1
# EHF = target: T5, EHF (Homo sapiens, UniProt Q9NZC4 1-300); settings: protein: recombinant; tags: N-terminal GST; dsDNA, one strand shown
# T5 sequence: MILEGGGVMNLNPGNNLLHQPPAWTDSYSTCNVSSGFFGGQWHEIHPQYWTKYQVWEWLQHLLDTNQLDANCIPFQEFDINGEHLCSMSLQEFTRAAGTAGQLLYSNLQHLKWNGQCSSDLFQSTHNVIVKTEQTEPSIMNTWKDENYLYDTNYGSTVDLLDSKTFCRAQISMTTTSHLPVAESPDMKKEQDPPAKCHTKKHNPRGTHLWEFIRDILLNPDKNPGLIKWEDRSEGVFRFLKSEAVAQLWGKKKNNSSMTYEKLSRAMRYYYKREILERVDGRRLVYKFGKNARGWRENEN
# Procedure, shortened: as §1
# SPI1 = SPI1 (Homo sapiens, UniProt P17947 1-270); settings: protein: recombinant; tags: N-terminal GST; dsDNA, one strand shown
# Procedure, shortened: as §1
# SPIB = SPIB (Homo sapiens, UniProt Q01892 1-262); settings: protein: recombinant; tags: N-terminal GST; dsDNA, one strand shown
# SPIB, sequence (Q01892 whole entry): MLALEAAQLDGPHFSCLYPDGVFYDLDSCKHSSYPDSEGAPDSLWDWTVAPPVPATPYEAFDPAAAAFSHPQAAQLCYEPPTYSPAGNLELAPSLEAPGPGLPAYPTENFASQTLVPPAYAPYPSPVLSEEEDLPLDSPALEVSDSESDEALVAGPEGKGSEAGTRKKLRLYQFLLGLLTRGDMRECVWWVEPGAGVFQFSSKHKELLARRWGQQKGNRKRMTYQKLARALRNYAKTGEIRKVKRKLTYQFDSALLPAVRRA
# Procedure, shortened: as §1
# ELK3 = target: T6, ELK3 (Homo sapiens, UniProt P41970 1-407); settings: protein: recombinant; tags: N-terminal GST; dsDNA, one strand shown
# T6 sequence: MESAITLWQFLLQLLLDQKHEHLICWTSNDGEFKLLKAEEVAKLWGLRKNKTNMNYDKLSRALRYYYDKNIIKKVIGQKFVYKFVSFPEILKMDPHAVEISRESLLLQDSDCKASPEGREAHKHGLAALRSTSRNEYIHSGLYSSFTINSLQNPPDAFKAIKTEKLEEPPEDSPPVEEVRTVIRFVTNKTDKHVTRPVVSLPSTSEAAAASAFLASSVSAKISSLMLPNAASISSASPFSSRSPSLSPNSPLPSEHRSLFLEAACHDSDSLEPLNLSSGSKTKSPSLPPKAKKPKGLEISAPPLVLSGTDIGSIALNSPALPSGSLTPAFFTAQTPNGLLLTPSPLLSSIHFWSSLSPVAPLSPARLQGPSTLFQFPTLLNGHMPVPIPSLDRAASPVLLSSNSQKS
# Procedure, shortened: as §1
# FEV = target: T7, FEV (Homo sapiens, UniProt Q99581 1-238); settings: protein: recombinant; tags: N-terminal GST; dsDNA, one strand shown
# T7 sequence: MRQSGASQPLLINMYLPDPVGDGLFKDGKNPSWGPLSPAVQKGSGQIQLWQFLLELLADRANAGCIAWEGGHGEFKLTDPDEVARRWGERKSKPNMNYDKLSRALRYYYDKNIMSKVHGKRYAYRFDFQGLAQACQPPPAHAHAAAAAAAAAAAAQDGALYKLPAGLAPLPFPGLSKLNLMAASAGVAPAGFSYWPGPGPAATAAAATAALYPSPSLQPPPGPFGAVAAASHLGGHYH
# Procedure, shortened: as §1
# ETV5 = ETV5 (Homo sapiens, UniProt P41161 1-510); settings: protein: recombinant; tags: N-terminal GST; dsDNA, one strand shown
# ETV5, sequence (P41161 whole entry): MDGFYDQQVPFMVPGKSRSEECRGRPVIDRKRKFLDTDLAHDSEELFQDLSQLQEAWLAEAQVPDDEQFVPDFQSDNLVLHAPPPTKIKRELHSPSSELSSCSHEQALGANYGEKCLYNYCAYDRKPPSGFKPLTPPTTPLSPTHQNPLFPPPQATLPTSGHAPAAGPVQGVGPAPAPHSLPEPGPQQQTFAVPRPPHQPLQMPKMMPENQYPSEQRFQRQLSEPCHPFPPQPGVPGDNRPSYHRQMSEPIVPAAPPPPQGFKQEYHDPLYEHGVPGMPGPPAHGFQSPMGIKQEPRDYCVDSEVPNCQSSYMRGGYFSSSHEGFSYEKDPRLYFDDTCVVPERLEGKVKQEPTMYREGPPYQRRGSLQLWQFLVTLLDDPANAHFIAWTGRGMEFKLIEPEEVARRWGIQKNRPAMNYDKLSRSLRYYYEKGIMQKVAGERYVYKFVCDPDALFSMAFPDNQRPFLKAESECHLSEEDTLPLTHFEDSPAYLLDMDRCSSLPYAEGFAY
# Procedure, shortened: as §1
# HSF1 = HSF1 (Homo sapiens, UniProt Q00613 1-529); settings: protein: recombinant; tags: N-terminal GST; chain copies: 3; dsDNA, one strand shown
# HSF1, sequence (Q00613 whole entry): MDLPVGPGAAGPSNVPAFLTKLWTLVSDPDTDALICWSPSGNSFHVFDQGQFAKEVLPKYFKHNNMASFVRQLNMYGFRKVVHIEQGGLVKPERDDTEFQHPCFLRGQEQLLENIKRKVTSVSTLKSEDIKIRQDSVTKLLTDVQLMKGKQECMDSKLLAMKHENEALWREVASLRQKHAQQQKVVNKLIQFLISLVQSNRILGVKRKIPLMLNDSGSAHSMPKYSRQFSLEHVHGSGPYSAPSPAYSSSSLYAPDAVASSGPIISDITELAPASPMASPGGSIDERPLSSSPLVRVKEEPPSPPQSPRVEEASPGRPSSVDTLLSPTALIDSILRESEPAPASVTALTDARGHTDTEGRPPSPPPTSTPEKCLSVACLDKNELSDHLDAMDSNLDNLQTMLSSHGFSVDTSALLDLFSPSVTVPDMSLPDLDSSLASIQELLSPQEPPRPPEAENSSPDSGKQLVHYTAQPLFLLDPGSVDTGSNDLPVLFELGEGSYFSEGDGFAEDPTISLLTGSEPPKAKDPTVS
# Procedure, shortened: as §1
# SPIC = target: T8, SPIC (Homo sapiens, UniProt Q8N5J4 1-248); settings: protein: recombinant; tags: N-terminal GST; dsDNA, one strand shown
# T8 sequence: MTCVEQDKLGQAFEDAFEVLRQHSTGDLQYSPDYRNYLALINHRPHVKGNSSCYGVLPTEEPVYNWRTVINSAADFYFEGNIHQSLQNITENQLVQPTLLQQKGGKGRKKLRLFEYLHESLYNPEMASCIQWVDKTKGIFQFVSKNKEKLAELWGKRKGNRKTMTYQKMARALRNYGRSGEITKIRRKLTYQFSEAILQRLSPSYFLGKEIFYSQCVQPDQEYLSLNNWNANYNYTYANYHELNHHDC
# Procedure, shortened: as §1
# ELF4 = ELF4 (Homo sapiens, UniProt Q99607 1-663); settings: protein: recombinant; tags: N-terminal GST; dsDNA, one strand shown
# ELF4, sequence (Q99607 whole entry): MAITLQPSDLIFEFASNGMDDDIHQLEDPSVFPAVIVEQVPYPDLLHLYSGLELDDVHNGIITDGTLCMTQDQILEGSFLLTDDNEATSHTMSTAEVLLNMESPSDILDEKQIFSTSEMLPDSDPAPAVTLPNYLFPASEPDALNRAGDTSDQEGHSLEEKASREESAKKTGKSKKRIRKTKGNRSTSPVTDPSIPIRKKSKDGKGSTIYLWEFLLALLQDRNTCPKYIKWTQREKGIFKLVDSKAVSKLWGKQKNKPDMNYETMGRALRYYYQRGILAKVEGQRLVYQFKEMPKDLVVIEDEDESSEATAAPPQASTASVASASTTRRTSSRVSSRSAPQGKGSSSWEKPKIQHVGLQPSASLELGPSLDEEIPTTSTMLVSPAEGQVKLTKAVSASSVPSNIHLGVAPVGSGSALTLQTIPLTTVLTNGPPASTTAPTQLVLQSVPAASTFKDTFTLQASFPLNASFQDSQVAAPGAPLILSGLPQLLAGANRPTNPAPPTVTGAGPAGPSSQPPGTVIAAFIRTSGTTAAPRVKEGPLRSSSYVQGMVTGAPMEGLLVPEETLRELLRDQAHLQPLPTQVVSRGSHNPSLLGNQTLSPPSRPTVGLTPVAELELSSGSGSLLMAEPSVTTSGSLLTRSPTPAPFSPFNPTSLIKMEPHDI
# Procedure, shortened: as §1
# ELK4 = target: T9, ELK4 (Homo sapiens, UniProt P28324-2 1-405); settings: protein: recombinant; tags: N-terminal GST; dsDNA, one strand shown
# T9 sequence: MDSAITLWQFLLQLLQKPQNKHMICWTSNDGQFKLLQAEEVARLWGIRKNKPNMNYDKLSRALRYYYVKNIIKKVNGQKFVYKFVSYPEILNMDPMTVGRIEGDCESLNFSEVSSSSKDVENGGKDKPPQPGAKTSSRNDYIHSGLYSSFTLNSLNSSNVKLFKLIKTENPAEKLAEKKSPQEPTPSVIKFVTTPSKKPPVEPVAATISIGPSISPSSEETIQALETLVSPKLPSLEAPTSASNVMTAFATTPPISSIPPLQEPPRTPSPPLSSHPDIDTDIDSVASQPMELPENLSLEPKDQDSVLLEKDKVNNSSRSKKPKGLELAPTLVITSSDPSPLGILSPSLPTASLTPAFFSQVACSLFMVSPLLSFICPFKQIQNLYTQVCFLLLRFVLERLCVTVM
# Procedure, shortened: as §1
# ETV2 = target: T10, ETV2 (Homo sapiens, UniProt O00321 1-342); settings: protein: recombinant; tags: N-terminal GST; dsDNA, one strand shown
# T10 sequence: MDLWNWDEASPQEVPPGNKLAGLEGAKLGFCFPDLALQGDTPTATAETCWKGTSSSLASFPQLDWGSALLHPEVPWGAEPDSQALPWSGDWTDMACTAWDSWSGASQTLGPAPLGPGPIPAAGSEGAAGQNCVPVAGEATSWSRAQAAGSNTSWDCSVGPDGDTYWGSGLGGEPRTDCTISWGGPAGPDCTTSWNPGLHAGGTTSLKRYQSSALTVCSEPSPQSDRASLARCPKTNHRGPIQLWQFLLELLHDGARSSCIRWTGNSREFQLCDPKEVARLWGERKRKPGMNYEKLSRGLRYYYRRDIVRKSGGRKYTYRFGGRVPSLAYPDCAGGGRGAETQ
# Procedure, shortened: as §1
# ELF3 = target: T11, ELF3 (Homo sapiens, UniProt P78545 1-371); settings: protein: recombinant; tags: N-terminal GST; dsDNA, one strand shown
# T11 sequence: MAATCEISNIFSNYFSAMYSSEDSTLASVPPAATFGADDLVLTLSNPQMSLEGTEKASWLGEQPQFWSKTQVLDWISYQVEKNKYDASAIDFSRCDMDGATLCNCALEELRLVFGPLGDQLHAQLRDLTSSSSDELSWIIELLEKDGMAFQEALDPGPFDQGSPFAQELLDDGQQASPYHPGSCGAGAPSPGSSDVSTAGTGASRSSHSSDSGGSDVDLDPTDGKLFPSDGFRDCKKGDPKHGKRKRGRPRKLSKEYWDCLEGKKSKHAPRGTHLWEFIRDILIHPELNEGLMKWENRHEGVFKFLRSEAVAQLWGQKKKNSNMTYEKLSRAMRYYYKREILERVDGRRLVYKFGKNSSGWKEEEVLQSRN
# Procedure, shortened: as §1
# CRX = CRX (Homo sapiens, UniProt O43186 1-299); settings: protein: recombinant; tags: N-terminal GST; dsDNA, one strand shown
# CRX, sequence (O43186 whole entry): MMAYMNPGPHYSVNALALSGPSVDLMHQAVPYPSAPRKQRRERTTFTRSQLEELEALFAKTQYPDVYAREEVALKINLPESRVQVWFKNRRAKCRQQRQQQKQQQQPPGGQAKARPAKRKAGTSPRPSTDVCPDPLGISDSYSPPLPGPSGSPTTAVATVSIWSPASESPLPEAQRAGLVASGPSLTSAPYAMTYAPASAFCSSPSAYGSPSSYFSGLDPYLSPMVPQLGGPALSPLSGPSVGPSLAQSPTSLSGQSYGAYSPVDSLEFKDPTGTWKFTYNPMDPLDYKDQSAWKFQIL
# Procedure, shortened: as §1
# ETV1 = ETV1 (Homo sapiens, UniProt P50549 1-477); settings: protein: recombinant; tags: N-terminal GST; dsDNA, one strand shown
# ETV1, sequence (P50549 whole entry): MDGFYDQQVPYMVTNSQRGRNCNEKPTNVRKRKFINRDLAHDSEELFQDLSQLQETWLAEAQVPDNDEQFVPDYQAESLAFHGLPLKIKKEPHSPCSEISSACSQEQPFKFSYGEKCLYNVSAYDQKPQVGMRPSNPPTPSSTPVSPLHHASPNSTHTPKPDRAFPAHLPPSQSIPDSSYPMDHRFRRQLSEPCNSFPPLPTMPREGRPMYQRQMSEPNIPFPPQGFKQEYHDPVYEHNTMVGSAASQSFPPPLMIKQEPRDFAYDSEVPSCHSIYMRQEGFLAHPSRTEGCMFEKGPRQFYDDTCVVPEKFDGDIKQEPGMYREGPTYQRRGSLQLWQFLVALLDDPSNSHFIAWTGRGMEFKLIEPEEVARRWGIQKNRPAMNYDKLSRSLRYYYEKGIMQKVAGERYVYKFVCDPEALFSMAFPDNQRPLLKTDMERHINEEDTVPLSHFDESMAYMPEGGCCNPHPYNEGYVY
# Procedure, shortened: as §1
sequence,measurement,setting,value
CTCCTG,binding signal,FLI1,"1.66 fold enrichment (6-mer frequency, TF over GST control)"
same,binding signal,ELK1,"1.69 fold enrichment (6-mer frequency, TF over GST control)"
same,binding signal,GABPA,"1.74 fold enrichment (6-mer frequency, TF over GST control)"
same,binding signal,ERG,"1.51 fold enrichment (6-mer frequency, TF over GST control)"
same,binding signal,ELF1,"1.65 fold enrichment (6-mer frequency, TF over GST control)"
same,binding signal,EHF,"1.33 fold enrichment (6-mer frequency, TF over GST control)"
same,binding signal,SPI1,"1.58 fold enrichment (6-mer frequency, TF over GST control)"
same,binding signal,SPIB,"1.7 fold enrichment (6-mer frequency, TF over GST control)"
same,binding signal,ELK3,"1.73 fold enrichment (6-mer frequency, TF over GST control)"
same,binding signal,FEV,"1.57 fold enrichment (6-mer frequency, TF over GST control)"
same,binding signal,ETV5,"1.71 fold enrichment (6-mer frequency, TF over GST control)"
same,binding signal,HSF1,"1.52 fold enrichment (6-mer frequency, TF over GST control)"
same,binding signal,SPIC,"1.37 fold enrichment (6-mer frequency, TF over GST control)"
same,binding signal,ELF4,"1.65 fold enrichment (6-mer frequency, TF over GST control)"
same,binding signal,ELK4,"1.35 fold enrichment (6-mer frequency, TF over GST control)"
same,binding signal,ETV2,"1.62 fold enrichment (6-mer frequency, TF over GST control)"
same,binding signal,ELF3,"1.47 fold enrichment (6-mer frequency, TF over GST control)"
same,binding signal,CRX,"1.46 fold enrichment (6-mer frequency, TF over GST control)"
same,binding signal,ETV1,"1.79 fold enrichment (6-mer frequency, TF over GST control)"
